# Where a name gives a salt, the structure may show the parent alone.
# Columns and labels:
# Assay in all cases: Euclidean distance of Cell Painting phenotypic profile (signed KS, 77 features) to DMSO centroid (dimensionless distance); higher = stronger phenotypic change vs DMSO (phenoactivity)
# Details in all cases: 48 h; 5 or 10 uM (library dependent)
# 786-O = tested on: 786-O
# Outline: (§1)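 Phenoactivity is defined as the Euclidean distance from a compound profile to the median vehicle profile. Each profile comprised 77 Harmony features, scored as signed Kolmogorov-Smirnov statistics versus same-plate vehicle wells, then plate-position corrected, correlation-weighted and replicate-averaged at the top dose. Five cancer lines and one healthy fibroblast line were exposed to library compounds for 48 h at 10 or 5 uM (0.1% DMSO final).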
# A549 = tested on: A549
# Outline: as §1
# DU145 = tested on: DU145
# Outline: as §1
# FB = tested on: FB
# Outline: as §1
# HEPG2 = tested on: HEPG2
# Outline: as §1
# OVCAR4 = tested on: OVCAR4
# Outline: as §1
SMILES,Euclidean distance (786-O),Euclidean distance (A549),Euclidean distance (DU145),Euclidean distance (FB),Euclidean distance (HEPG2),Euclidean distance (OVCAR4)
COc1ccc(CN2CCNCC2)c(OC)c1OC [Trimetazidine dihydrochloride],0.784,0.96,0.805,0.719,0.412,1.08
CCCN1C[C@H](CSC)C[C@@H]2c3cccc4[nH]cc(c34)C[C@H]21 [Pergolide Mesylate],1.01,1.03,1.06,0.928,0.589,1.71
CC[C@H](C)[C@@H]([C@@H](CC(=O)N1CCC[C@H]1[C@H](OC)[C@@H](C)C(=O)N[C@H](C)[C@@H](O)c1ccccc1)OC)N(C)C(=O)[C@@H](NC(=O)[C@@H](NC)C(C)C)C(C)C [Monomethyl auristatin E (MMAE)],3.13,2.69,4.69,2.93,3.85,3.16
Cc1ccccc1-n1c(Cn2ncc3c(N)ncnc32)nc2cccc(C)c2c1=O,0.868,0.946,1.12,0.901,2.23,1.03
O=C(NCC1CCOCC1)c1cnc(Nc2ccc(Cl)cc2Cl)nc1C(F)(F)F,0.865,1.09,1.36,3.43,1.64,3.11
CNCC(=O)c1ccc(O)c(O)c1 [Adrenalone HCl],1.06,0.418,1.18,1.16,0.892,0.981
O=C(O)CNC(=O)C1C(=O)N(C2CCCCC2)C(=O)N(C2CCCCC2)C1=O,1.18,0.61,1.4,1.16,1.1,0.706
COC(=O)C[C@](O)(CCC(C)(C)O)C(=O)O[C@@H]1C(OC)=C[C@]23CCCN2CCc2cc4c(cc2[C@H]13)OCO4 [Harringtonine],3.42,3.22,4.37,3.78,3.46,3.73
C[N+](C)(C)CCCCCCCCCC[N+](C)(C)C [Decamethonium Bromide],0.57,0.939,0.691,0.466,0.483,1.05
S=C=NCc1ccccc1 [Benzyl isothiocyanate],4.42,2.5,3.41,2.02,3.28,1.82
C=C1C[C@@H]2[C@H](CC[C@]3(C)C(=O)CC[C@@H]23)[C@@]2(C)C=CC(=O)C=C12 [Exemestane],1.7,1.06,0.488,1,0.7,1.37
CC(NC(C)(C)C)C(=O)c1cccc(Cl)c1 (configuration not stated) [Amfebutamone (Bupropion) HCl],1.39,0.604,0.844,0.936,0.484,1.02
C#C[C@]1(O)C=C[C@H]2[C@@H]3CCC4=CC(=O)CC[C@@H]4[C@H]3CC[C@@]21CC [Gestodene],1.29,0.869,2.08,1.08,2.49,1.33
NC(=O)CN1CC(c2ccccc2)CC1=O (configuration not stated) [Phenylpiracetam],1.05,1.45,0.789,0.956,0.413,1.3
CC(=O)O[C@H]1C[C@H](O[C@H]2[C@@H](O)C[C@H](O[C@H]3[C@@H](O)C[C@H](O[C@H]4CC[C@@]5(C)[C@H](CC[C@@H]6[C@@H]5C[C@@H](O)[C@]5(C)[C@@H](C7=CC(=O)OC7)CC[C@]65O)C4)O[C@@H]3C)O[C@@H]2C)O[C@H](C)[C@H]1O[C@@H]1O[C@H](CO)[C@@H](O)[C@H](O)[C@H]1O [Lanatoside C],6.1,5.41,7.41,3.88,2.69,6.46
CCCCCCC(=O)O[C@H]1CC[C@H]2[C@@H]3CCC4=CC(=O)CC[C@]4(C)[C@H]3CC[C@]12C [Testosterone Enanthate],0.918,0.756,0.828,0.666,0.553,1.49
O=C(O[C@H]1C[N+]2(CCCOc3ccccc3)CCC1CC2)C(O)(c1cccs1)c1cccs1 [Aclidinium Bromide],1.15,1.13,1.29,0.774,0.61,1.23
Cn1c(COP(=O)(NCCBr)NCCBr)cnc1[N+](=O)[O-] [Evofosfamide (TH-302)],1.45,2.69,0.904,1.3,1.86,2.84
CCC1(c2ccc(N)cc2)CCC(=O)NC1=O (configuration not stated) [Aminoglutethimide],1.19,0.545,0.574,1.37,0.54,1.67

SMILES,Euclidean distance (786-O),Euclidean distance (A549),Euclidean distance (DU145),Euclidean distance (FB),Euclidean distance (HEPG2),Euclidean distance (OVCAR4)
C[C@@H]1CC[C@@]2(OC1)O[C@H]1C[C@H]3[C@@H]4CC=C5C[C@@H](O[C@@H]6O[C@H](CO)[C@@H](O[C@@H]7O[C@@H](C)[C@H](O)[C@@H](O)[C@H]7O)[C@H](O)[C@H]6O[C@@H]6O[C@@H](C)[C@H](O)[C@@H](O)[C@H]6O)CC[C@]5(C)[C@H]4CC[C@]3(C)[C@H]1[C@@H]2C [Dioscin],1.76,2.54,0.921,1.29,1.15,4.63
CC[C@@]1(O)C[C@H](O[C@H]2C[C@H](N(C)C)[C@H](O)[C@H](C)O2)c2c(cc3c(c2O)C(=O)c2c(O)cccc2C3=O)[C@H]1C(=O)OC [Aclacinomycin],2.61,3.27,3.54,3.61,3.76,3.12
C/C=C(\C)C(=O)N[C@@H](c1ccccc1)[C@@H](O)C(=O)O[C@H]1C[C@@]2(O)[C@@H](OC(=O)c3ccccc3)[C@@H]3[C@]4(OC(C)=O)CO[C@@H]4C[C@H](O)[C@@]3(C)C(=O)[C@H](OC(C)=O)C(=C1C)C2(C)C [Cephalomannine],2.74,3.24,3.48,2.32,2.11,2.98
C[S+]([O-])CCCCN=C=S (configuration not stated) [sulforaphane],1.73,1.68,1.89,2.33,2.6,1.58
CC(C)(C)NCC(O)c1ccccc1Cl (configuration not stated) [Tulobuterol hydrochloride],0.975,0.768,0.82,0.711,0.75,1.75
CC(Cc1ccc(O)cc1)NCC(O)c1cc(O)cc(O)c1 (configuration not stated) [Fenoterol hydrobromide],0.772,0.319,0.524,0.734,0.461,0.781
CCC1(c2cccc(O)c2)CCCCN(C)C1 (configuration not stated) [Meptazinol HCl],1.46,1.09,0.6,0.726,0.404,0.921
C=C[C@H]1CN2CC[C@H]1C[C@H]2[C@H](O)c1ccnc2ccccc12 [Cinchonidine],1.49,0.828,1.16,1.09,0.521,1.1
C[C@H]1CNCCc2ccc(Cl)cc21 [Lorcaserin HCl],1.56,0.972,1.3,0.956,1.2,0.917
O=c1ccc2cc(O[C@@H]3O[C@H](CO)[C@@H](O)[C@H](O)[C@H]3O)c(O)cc2o1 [Esculin],0.808,0.729,0.922,0.993,0.624,1.29
Cc1sc2c(c1C)C(c1ccc(Cl)cc1)=N[C@@H](CC(=O)Nc1ccc(O)cc1)c1nnc(C)n1-2,2.95,2.08,2.15,4.11,1.91,1.77
Oc1cc(Cl)ccc1Oc1ccc(Cl)cc1Cl [Triclosan],0.695,0.668,0.877,1.15,0.546,1.07
C=CCN1C[C@H](C(=O)N(CCCN(C)C)C(=O)NCC)C[C@@H]2c3cccc4[nH]cc(c34)C[C@H]21 [Cabergoline],1.45,0.993,1.12,1.34,0.928,1.3
CC[C@H](C)[C@H]1O[C@]2(C=C[C@@H]1C)C[C@@H]1C[C@@H](C/C=C(\C)[C@@H](O[C@H]3C[C@H](OC)[C@@H](O[C@H]4C[C@H](OC)[C@@H](O)[C@H](C)O4)[C@H](C)O3)[C@@H](C)/C=C/C=C3\CO[C@@H]4[C@H](O)C(C)=C[C@@H](C(=O)O1)[C@]34O)O2.CO[C@H]1C[C@H](O[C@H]2[C@H](C)O[C@@H](O[C@@H]3/C(C)=C/C[C@@H]4C[C@@H](C[C@]5(C=C[C@H](C)[C@@H](C(C)C)O5)O4)OC(=O)[C@@H]4C=C(C)[C@@H](O)[C@H]5OC/C(=C\C=C\[C@@H]3C)[C@]54O)C[C@@H]2OC)O[C@@H](C)[C@@H]1O [Avermectin B1],1.43,2.77,1.59,1.1,1.38,1.76
O=C1C=C2C=C[C@@H]3C[C@@]2(O1)[C@H]1CCCCN31 [Securinine],0.99,1.25,1.42,1.78,1.08,1.74
C[CH2][Hg][S]c1ccccc1C(=O)[O-].[Na+] [Thimerosal],5.05,2.89,6.79,6.21,1.5,2.69
CCN(CC)CCOC(=O)C(O)(c1ccccc1)c1ccccc1 [Benactyzine hydrochloride],1.27,0.786,1.33,0.83,0.592,1.71
Cc1cc2c(C(C)C)c(O)c(O)c(C=O)c2c(O)c1-c1c(C)cc2c(C(C)C)c(O)c(O)c(C=O)c2c1O [Gossypol],2.34,2.66,0.576,1.05,0.654,1.74

# — the supplement of paper PMC10127200
